Drawing on PubChem BioAssay (NCI), this text covers growth for eight molecules.

Common to all, as to assay: NCI-60 one-dose screen, 48 h (100 = growth as untreated, 0 = no growth, -100 = all killed)
Settings in all cases: 10 µM unless noted

Assay [1] deals with HCT-15 colon.
Assay [2] deals with HT29 colon.
Assay [3] relates to SNB-75 CNS.
The subject of assay [4] is SNB-19 CNS.
Assay [5] has as its system U251 CNS.
For assay [6], the system named is PC-3 prostate.
Assay [7] has as its system SK-MEL-5 melanoma.
Assay [8] relates to UACC-62 melanoma.
Assay [9] concerns LOX IMVI melanoma.
The subject of assay [10] is SK-MEL-28 melanoma.
Assay [11] concerns SK-MEL-2 melanoma.
Assay [12] deals with SN12C renal.
Assay [13] concerns TK-10 renal.
The subject of assay [14] is ACHN renal.
Assay [15] has as its system CAKI-1 renal.
Assay [16] relates to A498 renal.
Assay [17] has as its system CCRF-CEM leukemia.
Assay [18] has as its system MOLT-4 leukemia.
For assay [19], the system named is EKVX NSCLC.
Assay [20] relates to UO-31 renal.

Structures are written as SMILES. “And” between values parts separate entries of the source, which are not always exact repeats. Equal values may be shown once. Compounds without any hit were thinned out: in the full panel of roughly 83,000, 20% have a hit.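 Percent growth is the endpoint: 0 to 100 indicates growth inhibition (40 means 60% inhibition), 0 means no net growth, and negative values indicate cell death.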 The source made the active and inactive calls. How the source made its calls: active means growth percent below 10; inactive means the rest.

Turning to `CCN(CC)CCNc1cc(-c2cccc(OC(F)(F)F)c2)nc2ccc(N3CCCC3)cc12`, the growth was 24.3% (inactive) and 3.13% (active) and 13.6% (inactive) in assay [1]; 10.9% (inactive) and -11.1% (active) and 1.35% (active) in [2]; 86.4% (inactive) and 51.9% (inactive) in assay [3]; 2.91% (active) and 15.2% (inactive) and 36.9% (inactive) in [4]; 46.2% (inactive) and -36.6% (active) and 15.6% (inactive) in [5]; -94.4% (active) and 7.18% (active) and 28.2% (inactive) in [6]. Moreover, the growth in [7] was -2.81% (active) and -88% (active) and 7.43% (active); in assay [8], -64.9% (active) and -73.2% (active) and -23.9% (active); in [9], -40.9% (active) and -59.6% (active) and -51.7% (active); in assay [10], -9.25% (active) and -32.5% (active) and 11% (inactive); in [11] it was 52.2% (inactive) and -30.5% (active) and 4.6% (active); in assay [12] it was 3.62% (active) and 3.14% (active) and 38.1% (inactive). The growth was 74.5% (inactive) and 19.1% (inactive) and 40.1% (inactive) in assay [13]; 24.4% (inactive) and 12.9% (inactive) and 27.7% (inactive) in assay [14]; 49.1% (inactive) and 34.2% (inactive) and 23.1% (inactive) in [15]; 71.2% (inactive) and 4.86% (active) and 50.8% (inactive) in assay [16]; -30.4% (active) and -4.6% (active) and 2.25% (active) in assay [17]; -19.7% (active) and -14.3% (active) and 3.16% (active) in [18].

`CCOc1ccc(Nc2c3ccccc3nc3ccccc23)cc1`: the growth in assay [1] was 91.1% (inactive) and 17.4% (inactive) and 22% (inactive); in assay [2], 98% (inactive) and 4.3% (active) and 10.5% (inactive); in assay [3], 77.1% (inactive) and 38.2% (inactive) and 21.5% (inactive); in assay [4], 91.1% (inactive) and 44.3% (inactive) and 35.2% (inactive); in assay [5] it was 86% (inactive) and 21.4% (inactive) and 28.1% (inactive); in [6], 90.6% (inactive) and 25.6% (inactive) and 39.5% (inactive). The growth in [7] is 80.6% (inactive) and -65.9% (active) and 0.799% (active); in [8] it was 84.8% (inactive) and 18.9% (inactive) and 31.8% (inactive); in assay [9] it was 94.5% (inactive) and 3.66% (active) and 11.5% (inactive); in [10] it was 106% (inactive) and 46.8% (inactive) and 66.1% (inactive); in [11], 104% (inactive) and 34% (inactive) and 72.1% (inactive); in assay [19], 42.8% (inactive) and 42.1% (inactive). For the same molecule, the growth in assay [12] was 81.8% (inactive) and 20.6% (inactive) and 27.6% (inactive); in assay [20], 62.8% (inactive) and 0.768% (active) and 1.99% (active); in [13] it was 93.3% (inactive) and 35.1% (inactive) and 32.7% (inactive); in assay [15], 91.3% (inactive) and 6.56% (active) and -17% (active); in [16] it was 73.5% (inactive) and 35.5% (inactive) and 72.8% (inactive); in assay [17], 99.8% (inactive) and 12.4% (inactive) and 4.91% (active). The growth in assay [18] is 89.9% (inactive) and -2.2% (active) and -10.9% (active).

As to `CCCCCCCCCCCCOc1ccccc1C=O`, the growth in [1] is 101% (inactive); in [2] it was 96.7% (inactive); in [3], 80.6% (inactive); in assay [4], 98.4% (inactive); in assay [5] it was 87.4% (inactive); in assay [6], 108% (inactive). The growth is 101% (inactive) in assay [7]; 102% (inactive) in [8]; 90.1% (inactive) in [9]; 106% (inactive) in [10]; 112% (inactive) in assay [11]; 97% (inactive) in [19]. In addition, the growth in assay [12] is 93.7% (inactive); in assay [13], 118% (inactive); in assay [14], 101% (inactive); in [15] it was 84.9% (inactive); in assay [16], 116% (inactive); in assay [17] it was 79.9% (inactive). In addition, the growth in [18] is 78.3% (inactive).

For `OCCN1CCN(CCCN2c3ccccc3Sc3ccc(Cl)cc32)CC1`, the growth was 49.6% (inactive) and 80.8% (inactive) in assay [1]; 1.64% (active) and 18.2% (inactive) in assay [2]; 59.8% (inactive) and 45.6% (inactive) in assay [3]; 75.6% (inactive) and 100% (inactive) in assay [4]; 58.2% (inactive) and 73.1% (inactive) in assay [5]; 47.7% (inactive) and 67% (inactive) in assay [6]. The growth in assay [7] is 50.4% (inactive); in assay [8], -64.3% (active) and 23.5% (inactive); in [9] it was 29.4% (inactive) and 69.6% (inactive); in assay [10], -33.9% (active) and 56.1% (inactive); in assay [11], 46.5% (inactive) and 74.9% (inactive); in assay [19], 66.8% (inactive). The growth in [12] is 50.2% (inactive) and 72.8% (inactive); in [13], 47.8% (inactive) and 75.4% (inactive); in assay [14], 62.3% (inactive) and 76.1% (inactive); in assay [15], 47.9% (inactive) and 68.8% (inactive); in assay [16], 58.4% (inactive) and 77.8% (inactive); in assay [17] it was 40.6% (inactive) and 55.9% (inactive). In [18], the growth is 47.9% (inactive) and 53.3% (inactive).

On to `CC(C)CNC(=O)c1ccccc1C(=O)NC1(C(=O)NCC(C)C)CCCC1`, for which the growth in assay [1] was 103% (inactive) and 106% (inactive); in [2] it was 105% (inactive) and 104% (inactive); in [3], 87.9% (inactive) and 94.6% (inactive); in [4] it was 105% (inactive) and 108% (inactive); in assay [5], 109% (inactive) and 105% (inactive); in assay [6], 97.9% (inactive) and 96.3% (inactive). For the same molecule, the growth in assay [7] is 106% (inactive) and 115% (inactive); in assay [8] it was 103% (inactive) and 107% (inactive); in assay [9], 90.4% (inactive) and 101% (inactive); in assay [10], 117% (inactive) and 115% (inactive); in assay [11], 103% (inactive) and 100% (inactive); in [19], 96.7% (inactive) and 109% (inactive). Besides, the growth is 99.8% (inactive) and 107% (inactive) in assay [12]; 83.5% (inactive) and 86.1% (inactive) in assay [20]; 111% (inactive) and 114% (inactive) in [13]; 90.6% (inactive) and 98% (inactive) in [15]; 84.2% (inactive) and 123% (inactive) in assay [16]; 88.4% (inactive) and 104% (inactive) in [17]. Also, the growth in [18] is 102% (inactive) and 88.6% (inactive).

On to `COc1ccc(-c2ncnc3c2ncn3C/C=C/CCl)cc1`, for which the growth in [1] was 61% (inactive) and 81.2% (inactive); in assay [2] it was 84.6% (inactive) and 84.3% (inactive); in assay [3], 128% (inactive) and 105% (inactive); in [4], 87.8% (inactive) and 78.5% (inactive); in assay [5], 64.2% (inactive) and 77.3% (inactive); in assay [6] it was 83.8% (inactive) and 87% (inactive). Further, the growth was 85.7% (inactive) and 82.4% (inactive) in assay [7]; 76.6% (inactive) and 74% (inactive) in assay [8]; 98.4% (inactive) and 98.9% (inactive) in [10]; 68.6% (inactive) and 59.2% (inactive) in [11]; 108% (inactive) and 106% (inactive) in assay [19]; 83.6% (inactive) and 79.6% (inactive) in assay [12]. Also, the growth in [20] was 60.3% (inactive) and 85.8% (inactive); in [13], 86.3% (inactive) and 95.3% (inactive); in assay [14], 59.4% (inactive) and 79.3% (inactive); in assay [15] it was 70.8% (inactive) and 90.8% (inactive); in assay [16], 68.4% (inactive) and 85.6% (inactive); in assay [17], 63.2% (inactive) and 56.7% (inactive). The growth in assay [18] is 48.9% (inactive).

Take `CC(C)N=c1cc2n(-c3ccc(Cl)cc3)c3ccccc3nc-2cc1Nc1ccc(Cl)cc1`: the growth was 14.9% (inactive) and 21% (inactive) and 6.17% (active) in assay [1]; 0.808% (active) and 6.25% (active) and -28.1% (active) in assay [2]; 68.1% (inactive) and 53.7% (inactive) and 24.1% (inactive) in [3]; 49.1% (inactive) and 60.7% (inactive) and 36.4% (inactive) in assay [4]; 13.7% (inactive) and 33.5% (inactive) and 6.42% (active) in assay [5]; 22.2% (inactive) and 29.7% (inactive) and 8.73% (active) in assay [6]. Also, the growth is 4.95% (active) and 12% (inactive) and -72.9% (active) in assay [7]; 36% (inactive) and 34.9% (inactive) and 32.9% (inactive) in assay [8]; -20.7% (active) and -48.6% (active) and -80.9% (active) in assay [9]; -32.7% (active) and 0.294% (active) and -36.1% (active) in assay [11]; 16.9% (inactive) and 25.6% (inactive) and 1.46% (active) in assay [12]; 27.9% (inactive) and -17% (active) and -5.99% (active) in [20]. For the same molecule, the growth in assay [13] was 26.2% (inactive) and 58.6% (inactive) and 5.66% (active); in [14] it was 27.2% (inactive) and 30.9% (inactive) and 17.8% (inactive); in [15], 40.5% (inactive) and 22.6% (inactive) and 5.83% (active); in assay [16], 74.8% (inactive) and 18.4% (inactive); in assay [17], 15% (inactive) and 28.5% (inactive) and 1.85% (active); in [18], 6.96% (active) and 15.3% (inactive) and -11.7% (active).

Consider `O=C1OC(Oc2ccc(Br)cc2)(c2ccccc2)c2ccccc21` (stereo not given), for which the growth in assay [1] is 69.6% (inactive) and 58.6% (inactive); in assay [2], 74.6% (inactive) and 70.6% (inactive); in assay [3], 61.2% (inactive) and 77.1% (inactive); in assay [4], 88.8% (inactive) and 102% (inactive); in assay [5], 78.9% (inactive) and 58.5% (inactive); in assay [6], 80.7% (inactive) and 63.6% (inactive). Moreover, the growth in assay [7] is 97.3% (inactive); in [8] it was 73.8% (inactive) and 83.9% (inactive); in [10], 101% (inactive) and 120% (inactive); in assay [11], 74.2% (inactive) and 73.2% (inactive); in [19] it was 96.4% (inactive) and 82.2% (inactive); in assay [12], 87.8% (inactive) and 98.2% (inactive). Also, the growth in assay [20] was 72.4% (inactive) and 89.3% (inactive); in [13], 89.4% (inactive) and 86.2% (inactive); in [14], 83.6% (inactive) and 80.3% (inactive); in assay [15], 17.9% (inactive) and 0.588% (active); in assay [16], 80.1% (inactive) and 93.7% (inactive); in assay [17] it was 70.1% (inactive) and 46.1% (inactive). Besides, in assay [18], the growth is 77.4% (inactive).
